14 sequences from publication PMC4081100, “A DNA-binding-site landscape and regulatory network analysis for NAC transcription factors in Arabidopsis thaliana” can be followed below.

Common to all, as to experiment: universal protein binding microarray (PBM); transcription factors of Arabidopsis thaliana; high values mean tight binding
Conditions in all cases: protein: recombinant; tags: GST; chain copies: 2; dsDNA, one strand shown

For test [1], the target named is T1, GST-ANAC092(1-176) (Arabidopsis thaliana, UniProt Q9FKA0 1-176).
T1 sequence: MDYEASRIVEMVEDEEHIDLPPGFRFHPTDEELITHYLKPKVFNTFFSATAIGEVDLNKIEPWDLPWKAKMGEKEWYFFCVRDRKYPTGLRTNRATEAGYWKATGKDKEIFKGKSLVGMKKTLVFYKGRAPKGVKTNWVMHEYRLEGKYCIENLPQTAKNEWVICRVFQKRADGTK
The method in brief:
(§1)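 GST-tagged NAC-domain, full-length or DNA-binding-domain proteins were induced in cells, with zinc acetate added for zinc-finger proteins. They were purified on glutathione–Sepharose 4B and quantified by A280 or anti-GST western blot. Each was applied at 200 to 500 nM final, in duplicate, to custom all-10-mer Agilent 4 × 180K arrays made double-stranded by primer extension, with gapped and ungapped 8-mers scored. Binding is the normalised enrichment score (E-score).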

The target of test [2] is GST-NTL6(1-168) (Arabidopsis thaliana, UniProt Q9SCK6 1-168). The essentials:
as §1

In test [3] the target is T2, GST-ANAC019 NAC domain (Arabidopsis thaliana, UniProt Q9C932 14-162).
T2 sequence: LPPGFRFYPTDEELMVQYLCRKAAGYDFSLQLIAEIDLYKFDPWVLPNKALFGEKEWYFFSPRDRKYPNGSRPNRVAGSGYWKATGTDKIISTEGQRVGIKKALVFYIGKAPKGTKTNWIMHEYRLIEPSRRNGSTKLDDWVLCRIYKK
The method in brief:
as §1

The target in test [4] is T3, GST-ANAC055(1-171) (Arabidopsis thaliana, UniProt Q9LDY8 1-171).
T3 sequence: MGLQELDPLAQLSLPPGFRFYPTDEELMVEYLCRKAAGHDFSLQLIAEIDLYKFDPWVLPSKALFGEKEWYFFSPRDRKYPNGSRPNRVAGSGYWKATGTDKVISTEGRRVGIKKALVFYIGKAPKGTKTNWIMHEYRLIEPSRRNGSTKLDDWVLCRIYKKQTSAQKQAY
The essentials:
as §1

Test [5] deals with T4, GST-ATAF1 NAC domain (Arabidopsis thaliana, UniProt Q39013 7-158).
T4 sequence: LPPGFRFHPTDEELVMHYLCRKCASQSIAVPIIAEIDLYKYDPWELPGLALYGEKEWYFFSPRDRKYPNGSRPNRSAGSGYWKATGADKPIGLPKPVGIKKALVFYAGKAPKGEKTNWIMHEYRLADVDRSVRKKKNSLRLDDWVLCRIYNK
The essentials: as §1

In test [6] the target is T5, GST-ANAC092(1-285) full length (Arabidopsis thaliana, UniProt Q9FKA0 1-285).
T5 sequence: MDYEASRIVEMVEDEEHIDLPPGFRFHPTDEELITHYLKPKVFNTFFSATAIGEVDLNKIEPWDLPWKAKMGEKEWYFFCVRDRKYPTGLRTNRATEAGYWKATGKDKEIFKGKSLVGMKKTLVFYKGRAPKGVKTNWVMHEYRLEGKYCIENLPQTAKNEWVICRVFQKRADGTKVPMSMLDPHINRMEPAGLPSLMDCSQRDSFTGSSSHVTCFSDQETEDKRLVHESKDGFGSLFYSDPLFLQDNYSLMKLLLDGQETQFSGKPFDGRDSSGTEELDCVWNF
The method in brief: as §1

Test [7] deals with T6, GST-NAP(1-166) (Arabidopsis thaliana, UniProt O49255 1-166).
T6 sequence: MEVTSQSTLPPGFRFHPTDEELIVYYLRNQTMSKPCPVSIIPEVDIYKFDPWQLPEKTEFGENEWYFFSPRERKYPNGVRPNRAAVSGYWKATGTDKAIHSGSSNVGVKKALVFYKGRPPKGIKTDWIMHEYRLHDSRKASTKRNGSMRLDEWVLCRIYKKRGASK
The method in brief: as §1

In test [8] the target is T7, GST-NST2(1-184) (Arabidopsis thaliana, UniProt Q9M274 1-184).
T7 sequence: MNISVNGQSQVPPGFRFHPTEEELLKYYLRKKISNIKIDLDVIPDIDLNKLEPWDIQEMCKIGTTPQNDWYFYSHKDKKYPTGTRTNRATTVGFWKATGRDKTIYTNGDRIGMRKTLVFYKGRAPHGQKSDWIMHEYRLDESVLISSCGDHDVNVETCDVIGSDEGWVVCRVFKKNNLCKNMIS
The method in brief: as §1

For test [9], the target named is T8, GST-SND1(1-203) (Arabidopsis thaliana, UniProt Q9LPI7 1-203).
T8 sequence: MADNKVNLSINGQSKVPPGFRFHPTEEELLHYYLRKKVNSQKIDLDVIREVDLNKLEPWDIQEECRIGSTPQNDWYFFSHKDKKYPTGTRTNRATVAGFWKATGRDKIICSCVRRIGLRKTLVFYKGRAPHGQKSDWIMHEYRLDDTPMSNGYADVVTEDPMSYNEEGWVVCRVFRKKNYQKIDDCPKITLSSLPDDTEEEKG
The essentials:
as §1

In test [10] the target is T9, GST-VND3 NAC domain (Arabidopsis thaliana, UniProt Q9FH59 12-162).
T9 sequence: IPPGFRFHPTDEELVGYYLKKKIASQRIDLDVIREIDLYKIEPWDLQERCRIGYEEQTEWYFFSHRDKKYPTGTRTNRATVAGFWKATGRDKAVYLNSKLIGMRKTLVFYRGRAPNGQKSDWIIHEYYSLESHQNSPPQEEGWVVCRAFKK
The essentials: as §1

Test [11] concerns the target T10, GST-VND7 NAC domain (Arabidopsis thaliana, UniProt Q9C8W9 9-158).
T10 sequence: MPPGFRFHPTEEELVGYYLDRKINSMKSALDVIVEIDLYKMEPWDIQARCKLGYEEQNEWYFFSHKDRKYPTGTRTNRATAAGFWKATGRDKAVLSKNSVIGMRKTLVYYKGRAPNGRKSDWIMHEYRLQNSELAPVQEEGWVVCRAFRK
The essentials: as §1

Test [12] has as its target T11, GST-NTL8 NAC domain (Arabidopsis thaliana, UniProt Q9XIN7 14-156).
T11 sequence: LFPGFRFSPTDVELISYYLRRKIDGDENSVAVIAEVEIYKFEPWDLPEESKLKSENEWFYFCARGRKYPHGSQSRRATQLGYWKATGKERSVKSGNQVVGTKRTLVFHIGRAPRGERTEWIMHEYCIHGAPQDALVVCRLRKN
The essentials:
as §1

Sequence of GST-NTL6(1-168) (Q9SCK6 1-168): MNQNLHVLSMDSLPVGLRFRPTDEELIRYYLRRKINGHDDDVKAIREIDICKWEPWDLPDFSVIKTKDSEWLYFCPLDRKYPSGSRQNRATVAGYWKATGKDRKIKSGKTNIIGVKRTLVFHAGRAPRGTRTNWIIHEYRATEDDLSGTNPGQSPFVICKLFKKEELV

In the case of AAACGTGT, the binding signal in [1] came out at 0.424 E-score; in test [2] it was 0.0946 E-score; in test [3], 0.269 E-score; in [4] it was 0.33 E-score; in test [5], 0.339 E-score; in [6] it was 0.435 E-score. Further, the binding signal was found to be 0.249 E-score in test [7]; 0.275 E-score in test [8]; 0.214 E-score in test [9]; 0.328 E-score in test [10]; 0.306 E-score in test [11].
Turning to GTGAAGAA, the binding signal in test [1] came out at 0.238 E-score; in [2] it was 0.244 E-score; in test [3], 0.305 E-score; in [4] it was 0.215 E-score; in test [5] it was 0.316 E-score; in [6], 0.197 E-score. In addition, the binding signal in test [7] worked out at 0.164 E-score; in [8], 0.129 E-score; in [12] it was 0.403 E-score; in [9], 0.182 E-score; in [10] it was 0.304 E-score; in test [11], 0.288 E-score.
Turning to ACGTATCT, the binding signal stood at 0.189 E-score in [1]; 0.0824 E-score in test [2]; 0.425 E-score in test [3]; 0.38 E-score in [4]; 0.334 E-score in test [5]; 0.306 E-score in test [6]. Moreover, the binding signal in test [7] is 0.393 E-score; in test [8], 0.189 E-score; in test [9] it was 0.14 E-score; in [10], 0.393 E-score; in [11] it was 0.313 E-score.
ACGTCACT: the binding signal in test [1] amounted to 0.383 E-score; in [2], 0.0658 E-score; in test [3], 0.365 E-score; in [4] it was 0.342 E-score; in [5], 0.354 E-score; in test [6] it was 0.406 E-score. In addition, the binding signal in test [7] was 0.354 E-score; in [8], 0.234 E-score; in [9], 0.314 E-score; in [10], 0.355 E-score; in test [11], 0.328 E-score.
As to TACACGCA, the binding signal worked out at 0.467 E-score in [1]; 0.0803 E-score in test [2]; 0.415 E-score in test [3]; 0.382 E-score in test [4]; 0.369 E-score in test [5]; 0.463 E-score in test [6]. In addition, the binding signal was found to be 0.375 E-score in test [7]; 0.363 E-score in test [8]; 0.385 E-score in test [9]; 0.404 E-score in test [10]; 0.385 E-score in test [11].
As to ACACACGC, the binding signal in test [1] was found to be 0.37 E-score; in test [2] it was 0.0666 E-score; in test [3], 0.169 E-score; in test [4], 0.199 E-score; in test [5], 0.135 E-score; in test [6], 0.423 E-score. Further, the binding signal in test [7] was determined as 0.0855 E-score; in [8], 0.221 E-score; in test [9] it was 0.221 E-score; in test [10] it was 0.198 E-score; in test [11], 0.213 E-score.
For the sequence GGAGGTAA, the binding signal is 0.079 E-score in test [1]; 0.202 E-score in test [2]; 0.0898 E-score in test [3]; 0.0701 E-score in test [4]; 0.137 E-score in [5]; 0.122 E-score in [6]. For the same sequence, the binding signal in [7] is 0.146 E-score; in test [8], 0.106 E-score; in [12], 0.435 E-score; in test [9] it was 0.19 E-score; in test [10], 0.139 E-score; in [11] it was 0.0814 E-score.
ACGCAAAT: the binding signal in test [1] was 0.418 E-score; in test [2] it was 0.0591 E-score; in test [3], 0.268 E-score; in test [4], 0.232 E-score; in [5], 0.262 E-score; in test [6], 0.42 E-score. Moreover, the binding signal in test [7] was 0.235 E-score; in test [8] it was 0.265 E-score; in test [12], 0.0579 E-score; in test [9], 0.325 E-score; in test [10], 0.325 E-score; in [11], 0.281 E-score.
With GTACGCTA, the binding signal in test [1] turned out to be 0.428 E-score; in test [2] it was 0.0905 E-score; in test [3], 0.124 E-score; in [4], 0.165 E-score; in test [5], 0.238 E-score; in [6] it was 0.449 E-score. Further, the binding signal in test [7] stood at 0.219 E-score; in test [8], 0.288 E-score; in test [12], 0.129 E-score; in test [9], 0.447 E-score; in [10] it was 0.15 E-score; in test [11], 0.233 E-score.
In the case of TTACGCAA, the binding signal came out at 0.484 E-score in test [1]; 0.18 E-score in [2]; 0.447 E-score in test [3]; 0.335 E-score in [4]; 0.375 E-score in test [5]; 0.484 E-score in [6]. The binding signal in test [7] was determined as 0.442 E-score; in test [8] it was 0.437 E-score; in [12], 0.18 E-score; in test [9], 0.495 E-score; in test [10] it was 0.457 E-score; in test [11], 0.468 E-score.
With CACGAAAC, the binding signal was determined as 0.425 E-score in test [1]; 0.112 E-score in [2]; 0.358 E-score in test [3]; 0.343 E-score in test [4]; 0.261 E-score in test [5]; 0.452 E-score in test [6]. In addition, the binding signal in test [7] was 0.208 E-score; in test [8], 0.224 E-score; in test [12], 0.137 E-score; in test [9], 0.177 E-score; in test [10] it was 0.326 E-score; in test [11] it was 0.246 E-score.
As to CACGTAAG, the binding signal in test [1] is 0.449 E-score; in test [2], 0.068 E-score; in [3] it was 0.463 E-score; in test [4] it was 0.441 E-score; in [5], 0.349 E-score; in test [6] it was 0.446 E-score. Also, the binding signal came out at 0.419 E-score in [7]; 0.201 E-score in [8]; 0.17 E-score in test [12]; 0.0778 E-score in test [9]; 0.447 E-score in [10]; 0.447 E-score in [11].
ACGTTTCC: the binding signal in test [1] turned out to be 0.411 E-score; in test [2], 0.141 E-score; in [3] it was 0.312 E-score; in [4], 0.343 E-score; in [5], 0.327 E-score; in test [6], 0.432 E-score. The binding signal in test [7] is 0.354 E-score; in test [8], 0.255 E-score; in [12], 0.439 E-score; in test [9] it was 0.381 E-score; in [10], 0.347 E-score; in test [11], 0.359 E-score.
TAAGCAAA: the binding signal in test [1] came to 0.201 E-score; in [2], 0.431 E-score; in test [3] it was 0.113 E-score; in test [4], 0.208 E-score; in [5], 0.202 E-score; in test [6], 0.308 E-score. The binding signal worked out at 0.103 E-score in test [7]; 0.291 E-score in [8]; 0.241 E-score in [12]; 0.409 E-score in test [9]; 0.248 E-score in [10]; 0.252 E-score in test [11].
